“And” between values parts separate entries of the source, which are not always exact repeats. Identical values can stand only once. Results filed as inconclusive are left out. Where a structure was tested more than once in an assay, its records may differ in their call. The source made the active and inactive calls. The calls were made as follows: active = hit-call score of the fitted dose curve at least 0.9, where 1 is the maximum; inconclusive = response in the unintended direction; inactive = score below 0.9. Peptide text beside a SMILES is read from it.
Experiments:
[1] = TOX21_p53_BLA_p2_viability: Viability Assessment in the Tox21 HCT-116 p53 Agonism Beta-lactamase Assay, Phase 2 (AID 2283591);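 also: compound exposure lasted 16 h at 37 °C; actives lower the ATP signal meaning cytotoxicity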
In short: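 Cytotoxicity readout: CellTiter-Glo ATP luminescence, 30 min at room temperature, after the beta-lactamase read. Cells were HCT116 exposed 16 h at 37C to compounds pin-transferred at 217-fold dilution from DMSO stocks.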

[2] = TOX21_p53_BLA_p3_viability: Viability Assessment in the Tox21 HCT-116 p53 Agonism Beta-lactamase Assay, Phase 3 (AID 2283593);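 also: cells exposed to compound for 16 h before reading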
In short: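 Cellular ATP was quantified by CellTiter-Glo luminescence, read after 30 min at room temperature. Beforehand, HCT116 cells (4000/well) received compound 5 h post-seeding, 217-fold diluted from DMSO, then incubated 16 h at 37C.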

[3] = TOX21_p53_BLA_p4_viability: Viability Assessment in the Tox21 HCT-116 p53 Agonism Beta-lactamase Assay, Phase 4 (AID 2283597);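 also: hits lower the luminescence signal meaning cytotoxicity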
In short: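 We seeded HCT116 p53 reporter cells at 4000/well and waited 5 h. We then added compounds in DMSO at a 217-fold dilution and incubated for 16 h. Viability was read as CellTiter-Glo luminescence after 30 min at RT.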

[4] = target: Cellular tumor antigen p53 (Homo sapiens) (UniProt P04637); assay: TOX21_p53_BLA_p4_ratio: Tox21 HCT-116 p53 Agonism Beta-lactamase Assay, Ratio, Phase 4 (AID 2283601)
Sequence of Cellular tumor antigen p53 (Homo sapiens) (P04637 whole entry, looked up): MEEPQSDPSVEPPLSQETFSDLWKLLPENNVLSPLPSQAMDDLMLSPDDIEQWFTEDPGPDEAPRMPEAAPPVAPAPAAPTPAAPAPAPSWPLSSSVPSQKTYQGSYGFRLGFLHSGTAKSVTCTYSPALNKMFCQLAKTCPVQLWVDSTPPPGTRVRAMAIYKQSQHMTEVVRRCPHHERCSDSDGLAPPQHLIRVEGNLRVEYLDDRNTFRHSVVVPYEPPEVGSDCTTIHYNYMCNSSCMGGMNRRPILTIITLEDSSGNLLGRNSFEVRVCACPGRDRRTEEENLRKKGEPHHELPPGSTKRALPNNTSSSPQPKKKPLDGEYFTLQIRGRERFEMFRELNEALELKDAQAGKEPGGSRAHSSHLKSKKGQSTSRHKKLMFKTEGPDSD
In short: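 Signal is the blue/green (460nm/530nm) ratio of cleaved versus uncleaved CCF4-AM substrate, read after 2 h substrate loading. Cells were HCT116 carrying the p53-responsive beta-lactamase reporter, dosed 16 h at 37C, 5% CO2; CellTiter-Glo measured in parallel.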

[5] = Tanguay_ZF_120hpf_YSE_legacy: (Legacy) Oregon State University Tanguay Lab 120 Hour Post-fertilization zebrafish Assay for Yolk Sac Edema (AID 2283634)
In short: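 Binary brightfield scoring of yolk sac edema at 120 hpf; DMSO baseline, gain-of-signal fitting. Dechorionated 5D larvae, one per well, static exposure 6–120 hpf, 28C, 0.64% DMSO. Dead embryos not scored.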

[6] = Tanguay_ZF_120hpf_EYE_legacy: (Legacy) Oregon State University Tanguay Lab 120 Hour Post-fertilization zebrafish Assay for Eye Malformation (AID 2283636)
In short: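 Read-out is binary presence or absence of eye malformation, scored by brightfield microscopy at 120 hpf. Single larvae were exposed from 6 hpf in embryo medium containing 0.64% DMSO, with DMSO as baseline.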

[7] = ATG_XTT_Cytotoxicity: Cytotoxicity Assessment in the Attagene TRANS-FACTORIAL HepG2 Assay (AID 2283584);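 as to AC50: cells exposed to compound for 24 h before reading; active means loss of viability signal versus DMSO baseline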
In short: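 XTT readout of cell number in transfected HepG2 cells, 24 h post-dosing; DMSO serves as negative control and baseline, with activity taken as loss of viability signal.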

[8] = target: Cellular tumor antigen p53 (Homo sapiens) (UniProt P04637); assay: TOX21_p53_BLA_p2_ratio: Tox21 HCT-116 p53 Agonism Beta-lactamase Assay, Ratio, Phase 2 (AID 2283592)
In short: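 In this cell-based reporter format, HCT116 cells were dosed with chemicals delivered from DMSO by 217-fold dilution and incubated 16 h at 37C. Emission at 460 and 530 nm after 2 h CCF4-AM loading provided the ratio, fitted upward versus DMSO.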

[9] = target: Cellular tumor antigen p53 (Homo sapiens) (UniProt P04637); assay: TOX21_p53_BLA_p3_ratio: Tox21 HCT-116 p53 Agonism Beta-lactamase Assay, Ratio, Phase 3 (AID 2283596)
In short: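 HCT116 p53-bla cells (4000/well) given compound in DMSO (217-fold dilution) after 5 h, incubated 16 h at 37C. CCF4-AM substrate 2 h at room temperature; 460/530 nm emission ratio, gain fitted against DMSO.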

[10] = target: Cellular tumor antigen p53 (Homo sapiens) (UniProt P04637); assay: TOX21_p53_BLA_p5_ratio: Tox21 HCT-116 p53 Agonism Beta-lactamase Assay, Ratio, Phase 5 (AID 2283599)
In short: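 Beta-lactamase reporter ratio (blue 460 nm over green 530 nm, 405 nm excitation) after 2 h CCF4-AM loading, in HCT-116 cells exposed 16 h at 37 C to compounds pinned at 217-fold dilution. Increases relative to DMSO baseline scored.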

[11] = TOX21_p53_BLA_p5_viability: Viability Assessment in the Tox21 HCT-116 p53 Agonism Beta-lactamase Assay, Phase 5 (AID 2283600)
In short: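 Compounds, pinned from DMSO at 217-fold dilution, were left on the cells for 16 h. The viability endpoint was ATP content measured by CellTiter-Glo luminescence, where falling signal reflects cytotoxicity.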

Measured: AC50

C1CNCCN1
inactive: [1] | [2] | [3] | [4] | [5] | [6]

Nc1ccc(C(=O)O)cc1
inactive: [1]

Cc1ccc([N+](=O)[O-])cc1N
inactive: [4] | [5]

O=C(Cl)c1ccc(C(=O)Cl)cc1
not listed: [4] | [5] | [6] | [11]
inactive: all other assays above

CC(C)(CO)COC(=O)C(C)(C)CO
not listed: [4] | [5] | [6]
inactive: all other assays above

O=C(Nc1ccccc1)c1cc(Cl)ccc1O
inactive: [7] | [2] | [11] | [4]
active: [1] 12.9 µM | [8] 3.55 µM | [9] 4.05 µM | [3] 12.6 µM | [10] 13.7 µM

COC(=O)[C@H](Cc1ccccc1)NC(=O)[C@@H](N)CC(=O)O (H-Asp-Phe-OMe)
not listed: [5] | [6]
inactive: all other assays above

N#CC1(N)CCCCC1
not listed: [4] | [5] | [6]
inactive: all other assays above

O=C(O)/C=C/c1ccccc1
not listed: [5] | [6]
inactive: all other assays above

CN(C)c1ccc2nc3ccc(=[N+](C)C)cc-3sc2c1
inactive: [7] | [1] | [2] | [9] | [3] | [10] | [11]
active: [8] 8.31 µM and 23 µM and 11.1 µM | [2] 23 µM | [9] 34.3 µM | [3] 10.8 µM | [10] 45.7 µM and 13 µM | [4] 41.2 µM and 14.4 µM and 28.4 µM

C=CCNCC=C
inactive: [7] | [1] | [8] | [2] | [9] | [10] | [11] | [4]
active: [9] 84.2 µM

CC1C(C)(C)C2=C(C(=O)CCC2)C1(C)C (stereo unspecified)
not listed: [4] | [5] | [6]
inactive: all other assays above

CCCCCCCCCCCCc1ccc(O)cc1
inactive: [7]
active: [7] 50.4 µM | [8] 65.5 µM | [2] 39.9 µM | [9] 49.9 µM | [3] 16.3 µM | [10] 52.1 µM | [11] 24 µM | [4] 28.3 µM

C[Si](C)(C)N[Si](C)(C)C
not listed: [5] | [6]
inactive: all other assays above

O=C(Cl)c1c(Cl)c(Cl)c(C(=O)Cl)c(Cl)c1Cl
not listed: [5] | [6]
inactive: all other assays above

C=C(C)OC(C)=O
not listed: [5] | [6]
inactive: all other assays above

CC(CC(C)C)=NO
not listed: [4] | [5] | [6] | [11]
inactive: all other assays above

CC(C)[N+](C)(CCOC(=O)C1c2ccccc2Oc2ccccc21)C(C)C
not listed: [5] | [6]
inactive: all other assays above

CC1(C)[C@@H]2CC[C@@]1(C)C(=O)C2
not listed: [4] | [5] | [6]
inactive: all other assays above

COc1ccc(-c2coc3cc(O)cc(O)c3c2=O)cc1
active: [1] 68.5 µM | [8] 71.6 µM and 72 µM
inactive: [7] | [1] | [2] | [9] | [3] | [10] | [11] | [4]

CC(=O)OC1CCCCC1C(C)(C)C (stereo unspecified)
not listed: [5] | [6]
inactive: all other assays above

C=C(C)C(=O)OCC(O)COc1ccc(C(C)(C)c2ccc(OCC(O)COC(=O)C(=C)C)cc2)cc1 (stereo unspecified)
inactive: [7] | [8] | [2] | [10] | [11]
active: [1] 69.2 µM | [9] 86.7 µM | [3] 46.1 µM

CCCCC/C=C\C/C=C\CCCCCCCC(=O)O
inactive: [7] | [1] | [8] | [2] | [9] | [3] | [10] | [11] | [4]
active: [1] 41.5 µM | [8] 72.9 µM | [2] 47.2 µM | [9] 72 µM | [10] 86.3 µM | [11] 80.5 µM

[Cl][Sc]([Cl])[Cl]
inactive: [7]

CC(C)(c1ccccc1)c1ccc(Nc2ccc(C(C)(C)c3ccccc3)cc2)cc1
not listed: [4] | [5] | [6]
inactive: all other assays above

O=C(Oc1ccccc1)c1ccccc1C(=O)Oc1ccccc1
not listed: [4] | [5] | [6] | [11]
inactive: all other assays above

c1ccc(Nc2cccc3ccccc23)cc1
active: [1] 71.1 µM | [8] 77.1 µM and 81.1 µM | [3] 43.6 µM and 82.6 µM | [10] 82.2 µM | [4] 74.3 µM
inactive: [7] | [1] | [2] | [9] | [10] | [11] | [4]

COc1ccc(C(=O)/C(Br)=C\C(=O)O)cc1
active: [1] 86.2 µM | [8] 24.8 µM and 24.2 µM | [2] 74.8 µM | [9] 14.4 µM and 25.8 µM | [3] 76.7 µM and 44.5 µM | [10] 21 µM and 21.6 µM | [11] 39.1 µM | [4] 60 µM and 27.2 µM
inactive: [7] | [1] | [2] | [11]

Oc1ccc(-c2ccccc2)c(Cl)c1
active: [7] 159 µM | [3] 60.8 µM | [4] 76.2 µM
inactive: [7] | [1] | [8] | [2] | [9] | [10] | [11]

CCCCNS(=O)(=O)c1ccccc1
not listed: [4] | [5] | [6]
inactive: all other assays above

CCCCCCOc1ccc(N)cc1
not listed: [5] | [6]
inactive: all other assays above

CCCCCCCOC(=O)c1ccc(O)cc1
active: [1] 44.8 µM | [8] 58.9 µM and 86.4 µM | [2] 44.2 µM | [9] 74.5 µM | [3] 51.3 µM | [10] 74.3 µM
inactive: [7] | [1] | [2] | [9] | [3] | [10] | [11]

N=C1C=CC(=C(c2ccc(N)cc2)c2ccc(N)cc2)C=C1
inactive: [7] | [1] | [2] | [3]
active: [8] 54.2 µM | [9] 60.4 µM | [10] 67.3 µM

O=C1CCCCCCCCCCCN1
not listed: [4] | [5] | [6]
inactive: all other assays above

Oc1c(Cl)cc(Cl)c(Cl)c1Cl
active: [8] 34.4 µM and 22.5 µM | [9] 17 µM and 27.1 µM | [10] 27 µM and 21.1 µM | [4] 35.5 µM and 18.8 µM
not listed: [5] | [6]
inactive: all other assays above

C=C1C[C@H]2[C@@H]3C=C(C)C4=CC(=O)CC[C@]4(C)[C@H]3CC[C@]2(C)[C@@]1(OC(C)=O)C(C)=O
not listed: [5] | [6]
inactive: all other assays above

CCCCCCCCCCCCCC(=O)OC(C)C
not listed: [5] | [6]
inactive: all other assays above

CCCCCCO
not listed: [4] | [5] | [6] | [10]
inactive: all other assays above

CC(C)c1cccc(C(C)C)c1N
inactive: [7] | [1] | [8] | [2] | [9] | [10]

COCC(=O)O
not listed: [5] | [6] | [9] | [10]
inactive: all other assays above

O=C(O)c1cc(O)c2ccccc2c1O
not listed: [3] | [5] | [6]
inactive: all other assays above

CC(=O)CC(=O)Nc1ccccc1C
not listed: [3] | [4] | [5] | [6]
inactive: all other assays above

CCN1CCCC1=O
not listed: [3] | [5] | [6]
inactive: all other assays above

CC(C)(C)NC(=O)[C@H]1CC[C@H]2[C@@H]3CC[C@H]4NC(=O)C=C[C@]4(C)[C@H]3CC[C@]12C
not listed: [4] | [5] | [6] | [10]
inactive: all other assays above

Fc1ccc(Br)cc1
not listed: [5] | [6] | [11]
inactive: all other assays above

Oc1ccc(/C=C/c2cc(O)cc(O)c2)cc1
not listed: [5] | [6]
inactive: all other assays above

CCOC(=O)/C=C\C(=O)OCC
not listed: [3] | [5] | [6]
inactive: all other assays above

CCCCCCC=O
not listed: [5] | [6]
inactive: all other assays above

CC/C=C\CCOC(=O)c1ccccc1O
not listed: [3] | [4] | [5] | [6]
inactive: all other assays above

CCCC(CC)c1ccccc1 (stereo unspecified)
inactive: [7] | [1] | [8] | [2] | [3]

O=C(O)c1ccc2c(c1)C(=O)OC2=O
not listed: [5] | [6] | [10]
inactive: all other assays above

CC(C)CC(=O)OCc1ccccc1
not listed: [5] | [6] | [9]
inactive: all other assays above

CC(C)OC(=O)c1ccccc1
inactive: [7] | [1] | [8] | [2] | [9] | [10]

Reference: PubChem BioAssay (EPA / NIEHS)
